# Tau ThT inhib = qHTS for Inhibitors of Tau Fibril Formation, Thioflavin T Binding; recombinant tau K18 P301L, heparin-induced fibrillization, ThT fluorescence; Potency, µM (series often up to 57.4 µM), for inactives: top-dose activity, negative = inhibition, hits mostly inhibitors; actives 2.1% (n = 270,000); further: nearly all actives have a fitted effect of over 55% in size
# Target sequence (P10636 561-689 P618L limits assumed): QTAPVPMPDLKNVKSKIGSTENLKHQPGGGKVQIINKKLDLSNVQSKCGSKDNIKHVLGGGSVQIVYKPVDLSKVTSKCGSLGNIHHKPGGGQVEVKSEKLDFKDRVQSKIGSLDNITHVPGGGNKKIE
#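 Recombinant human tau K18 fragment […] carrying P301L, 15 uM unlabeled plus 0.24 uM Alexa 594-labeled, was fibrillized with 20 uM heparin in 100 mM sodium acetate pH 7 for 6 hr at 37 C; 30 uM ThT fluorescence read after 1 hr.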
# Tau fibril FP = qHTS for Inhibitors of Tau Fibril Formation, Fluorescence Polarization; Microtubule-associated protein tau (Homo sapiens), P10636; K18 P301L tau heparin fibrillization, Alexa594 FP, 6 h; Potency, µM (highest dose often 57.7 µM), without a hit: at the highest dose activity, negative = inhibition, most hits filed as inhibitors; actives 0.39% (n = 280,000); AID 1468, 2008; further: nearly all actives have a fitted effect of over 55% in size
#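 Steps: dispense K18 P301L tau (15 uM plus 0.24 uM Alexa 594 tracer, final) in pH 7 sodium acetate; add compound; add heparin (20 uM final); incubate 6 hr, 37 C; add ThT (30 uM final); after 1 hr ambient, read FP.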
# TRb SRC2 PPI = qHTS for Inhibitors of the Interaction of Thyroid Hormone Receptor and Steroid Receptor Coregulator 2; Thyroid hormone receptor beta (Homo sapiens), P10828; TRbeta-SRC2 peptide binding, fluorescence polarization; receptor liganded with 1 µM T3; Potency, µM (series often up to 106 µM), for inactives: at the top dose activity change, negative = inhibition, most hits filed as inhibitors; actives 0.065% (n = 280,000); AID 1469, 2008;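 further: plate controls were bound peptide for no effect and peptide without receptor for full effect; nearly all actives have a fitted effect of over 50% in size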
#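 Quantitative HTS by FP: 0.6 uM TRb LBD, 20 nM labeled SRC2 20-mer, 1 uM T3, 5% DMSO; 5 hr ambient incubation; % activity per concentration and potencies from concentration series.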
# Tau fluor cs = Counterscreen qHTS for Inhibitors of Tau Fibril Formation, Fluorescence Polarization | tau K18 P301L (four-repeat tau fragment) Alexa594 fluorescence, heparin fibrillization | Potency, µM (series often up to 57.7 µM), for the others: at the highest dose activity change, negative = decrease | actives 0.93% (n = 280,000) | AID 1463, 2008; further: nearly all actives have a fitted effect of over 55% in size
#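 Human K18 P301L tau (15 uM unlabeled plus 0.24 uM Alexa 594-labeled, final) in 100 mM sodium acetate pH 7 was mixed with compound and 20 uM heparin and incubated 6 hr at 37 C.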
# TexasRed fluor = Total Fluorescence Counterscreen for Inhibitors of the Interaction of Thyroid Hormone Receptor and Steroid Receptor Coregulator 2 | TRb/SRC2 Texas Red total fluorescence interference | Potency, µM (titrated, usually from 106 µM), without a hit: at the top dose fluorescence change, negative = quenching | actives 0.29% (n = 280,000) | AID 1479, 2009; active means well fitted curve in either direction with a large enough effect; inconclusive means small, poorly fitted or top-dose-only effect
#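 Flags fluorescent or light-absorbing compounds by total fluorescence, S + 2P, at 555 nm excitation and 632 nm emission. Mixture: 20 nM Texas Red SRC2 peptide, 0.6 uM human TRb LBD, 1 uM T3, 5% DMSO; compound exposure 5 h at ambient temperature.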
# * hit, by the source's call; ? = inconclusive; nt = no result shown; [ ] = dose if it differs, or a comment. Shown are actives, neighbours in structure and some others; about 3% of the full set was active somewhere. Unless noted, the call rests on the fitted dose curve; in most records, active means well fitted curve in the direction sought with a large enough effect; inconclusive means small, poorly fitted or top-dose-only effect, or another doubt; inactive means no such curve, though single readings can be large; an effect the other way counts as inactive or inconclusive. Unless noted, on the % scale 0 is the no-effect control and ±100 the full control effect; potency means the concentration at half of the fitted maximal effect.
SMILES,Tau ThT inhib,Tau fibril FP,TRb SRC2 PPI,Tau fluor cs,TexasRed fluor
Cc1ccccc1NC(=O)CSc1nnc(-c2ccco2)c(-c2ccco2)n1,7.9µM*,8.9µM*,-27%,?,-3%
O=C(O)[C@@H]1[C@@H]2C[C@H]3c4[nH]c5ccccc5c4CCN3C[C@@H]2CC[C@@H]1O,nt,nt,-11%[53 µM],nt,5%[53 µM]
COc1ccc(C(=O)Oc2ccc(C3NC(=O)c4c(sc5c4CCN(C)C5)N3)cc2OC)cc1 (stereo not given),4µM*,?,-7%,-27%,?
COC(=O)C1=C(C(=O)OC)[C@@H]2N(C)c3ccc(OC)cc3[C@@]23C[C@@H](C(=O)OC)N(C(C)=O)C3=N1,-2%[11.5 µM],1%[11.6 µM],8%[11.2 µM],-11%[11.6 µM],-2%[11.2 µM]
Fc1cccc(NC(=S)NNc2c3ccccc3nc3ccccc23)c1,7.9µM*,-17%,-2%,11µM*[quencher],-8%
O=c1c(O)c(-c2cc(O)c(O)c(O)c2)oc2cc(O)ccc12,nt,nt,4%,nt,-27%
Cc1c2ccccc2nc2c(F)c(NCCO)c(F)c(F)c12,13µM*,?,5%,?,-14%
COc1ccc2[nH]cc(/C=C/C(=O)c3ccccc3)c2c1,?,11%,-2%,8.9µM*[quencher],-5%
COc1ccc(OC)c(C2CC(=O)N3CN(c4ccccc4F)CSC3=C2C#N)c1 (stereo not given),28µM*,25µM*,1%,-23%,-1%
Nc1ccc2oc(-c3ccccc3Cl)cc(=O)c2c1O,?,?,7%,?,0%
CCOc1ccc(NC(=O)c2c(Nc3ccccc3C)sc(C(=O)c3ccc(Cl)cc3)c2N)cc1,?,3%,6%,?,2%
COc1ccc(-n2nnnc2SCC(=O)Nc2ccccc2N2CCOCC2)cc1OC,10µM*,-80%,3%,-17%,2%
Cc1nc2c(C)cccc2cc1C(=O)N/N=C/c1ccc(N(C)C)cc1,10µM*,0%,-8%,?,1%
CCOc1cccc(=O)c2c(C)n(-c3ccc(C(=O)O)cc3)c(C)c12,?,-9%,-1%,-10%,-2%
Cc1c(NC(=O)c2sc3ccccc3c2Cl)cccc1-c1nc2ccccc2o1,-5%,-10%,-4%,1%,-9%
Nc1cccc(Nc2nc(OC(C(F)(F)F)C(F)(F)F)nc(OC(C(F)(F)F)C(F)(F)F)n2)c1,4%,12%,7%,14µM*[quencher],-3%
Cn1c2c(c(=O)n(C)c1=O)[C@@]1(C(=O)Nc3ccccc31)C(C#N)=C(N)O2,14µM*,?,-3%,-23%,2%
COc1ccc(CCN(C(=S)Nc2ccccc2)C2CC(=O)N(c3ccccc3)C2=O)cc1 (stereo not given),4%,-18%,0%,?,-3%
C/C(=C\C(=S)Nc1ccccc1)Nc1ccc2ccccc2c1,13µM*,?,-6%,?,-2%
Cc1n[nH]c(C)c1Sc1ccccc1N=Cc1cc([N+](=O)[O-])ccc1O,-20%,1%,2%,-8%,1%
CCC/C(=N\OCC)C1=C(O)CC(O)(CC(C)S(=O)(=O)CC)CC1=O (stereo not given),nt,nt,1%[201 µM],nt,4%[201 µM]
Cc1cc2c(n1-c1ccc(C(=O)NCCc3ccccc3)cc1)CCC(C)C2 (stereo not given),?,?,2%,-19%,-2%
COCCNC(=O)CSc1nc(-c2cc(OC)c(OC)c(OC)c2)[nH]c1-c1ccc(Cl)cc1,?,?,-9%,16µM*[quencher],-5%
CC(C)(C)C1=CC(=Nc2ccccc2N)C=C(C(C)(C)C)C1=O,11%,7%,2%[53 µM],18%,-2%[53 µM]
Cc1sc2ncnc(N/N=C/c3ccc(O)cc3)c2c1C,4.5µM*,9%,-7%,13µM*[quencher],-11%

# Source: PubChem BioAssay (National Center for Advancing Translational Sciences (NCATS))
